Laboratory results as given in PubChem BioAssay AID504333 (National Center for Advancing Translational Sciences (NCATS), 2011).
Among all 360,000 compounds or so, about 16,000 (4.4%) were called active. Roughly 9% stayed inconclusive and do not appear here. The call rests on the fitted dose curve; in most records, active means well fitted inhibition curve with a large enough effect; inconclusive means small, poorly fitted or top-dose-only effect; inactive means no such curve, though single readings can be large or run the other way. What follows is part of a selection rich in actives, with near analogues and random picks from the rest. A call without a number means that no potency is given here.

target: Bromodomain adjacent to zinc finger domain protein 2B (Homo sapiens) (UniProt Q9UIF8); assay: qHTS Assay for Inhibitors of BAZ2B; settings: AlphaScreen BAZ2B-H3K14Ac peptide displacement; series mostly up to 114 µM; further: nearly all actives have a fitted effect of over 60% in size
In short: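 In this displacement format the biotinylated H3(5-23) peptide acetylated at Lys14 serves as ligand at 50 nM, with BAZ2B at 50 nM in PBS pH 7.4 containing 0.01% Tween-20. Donor and acceptor beads are 10 ug/mL final.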
Potency means the concentration at half of the fitted maximal effect.

Bromodomain adjacent to zinc finger domain protein 2B (Homo sapiens), sequence (Q9UIF8 whole entry, looked up, the tested form may be a part): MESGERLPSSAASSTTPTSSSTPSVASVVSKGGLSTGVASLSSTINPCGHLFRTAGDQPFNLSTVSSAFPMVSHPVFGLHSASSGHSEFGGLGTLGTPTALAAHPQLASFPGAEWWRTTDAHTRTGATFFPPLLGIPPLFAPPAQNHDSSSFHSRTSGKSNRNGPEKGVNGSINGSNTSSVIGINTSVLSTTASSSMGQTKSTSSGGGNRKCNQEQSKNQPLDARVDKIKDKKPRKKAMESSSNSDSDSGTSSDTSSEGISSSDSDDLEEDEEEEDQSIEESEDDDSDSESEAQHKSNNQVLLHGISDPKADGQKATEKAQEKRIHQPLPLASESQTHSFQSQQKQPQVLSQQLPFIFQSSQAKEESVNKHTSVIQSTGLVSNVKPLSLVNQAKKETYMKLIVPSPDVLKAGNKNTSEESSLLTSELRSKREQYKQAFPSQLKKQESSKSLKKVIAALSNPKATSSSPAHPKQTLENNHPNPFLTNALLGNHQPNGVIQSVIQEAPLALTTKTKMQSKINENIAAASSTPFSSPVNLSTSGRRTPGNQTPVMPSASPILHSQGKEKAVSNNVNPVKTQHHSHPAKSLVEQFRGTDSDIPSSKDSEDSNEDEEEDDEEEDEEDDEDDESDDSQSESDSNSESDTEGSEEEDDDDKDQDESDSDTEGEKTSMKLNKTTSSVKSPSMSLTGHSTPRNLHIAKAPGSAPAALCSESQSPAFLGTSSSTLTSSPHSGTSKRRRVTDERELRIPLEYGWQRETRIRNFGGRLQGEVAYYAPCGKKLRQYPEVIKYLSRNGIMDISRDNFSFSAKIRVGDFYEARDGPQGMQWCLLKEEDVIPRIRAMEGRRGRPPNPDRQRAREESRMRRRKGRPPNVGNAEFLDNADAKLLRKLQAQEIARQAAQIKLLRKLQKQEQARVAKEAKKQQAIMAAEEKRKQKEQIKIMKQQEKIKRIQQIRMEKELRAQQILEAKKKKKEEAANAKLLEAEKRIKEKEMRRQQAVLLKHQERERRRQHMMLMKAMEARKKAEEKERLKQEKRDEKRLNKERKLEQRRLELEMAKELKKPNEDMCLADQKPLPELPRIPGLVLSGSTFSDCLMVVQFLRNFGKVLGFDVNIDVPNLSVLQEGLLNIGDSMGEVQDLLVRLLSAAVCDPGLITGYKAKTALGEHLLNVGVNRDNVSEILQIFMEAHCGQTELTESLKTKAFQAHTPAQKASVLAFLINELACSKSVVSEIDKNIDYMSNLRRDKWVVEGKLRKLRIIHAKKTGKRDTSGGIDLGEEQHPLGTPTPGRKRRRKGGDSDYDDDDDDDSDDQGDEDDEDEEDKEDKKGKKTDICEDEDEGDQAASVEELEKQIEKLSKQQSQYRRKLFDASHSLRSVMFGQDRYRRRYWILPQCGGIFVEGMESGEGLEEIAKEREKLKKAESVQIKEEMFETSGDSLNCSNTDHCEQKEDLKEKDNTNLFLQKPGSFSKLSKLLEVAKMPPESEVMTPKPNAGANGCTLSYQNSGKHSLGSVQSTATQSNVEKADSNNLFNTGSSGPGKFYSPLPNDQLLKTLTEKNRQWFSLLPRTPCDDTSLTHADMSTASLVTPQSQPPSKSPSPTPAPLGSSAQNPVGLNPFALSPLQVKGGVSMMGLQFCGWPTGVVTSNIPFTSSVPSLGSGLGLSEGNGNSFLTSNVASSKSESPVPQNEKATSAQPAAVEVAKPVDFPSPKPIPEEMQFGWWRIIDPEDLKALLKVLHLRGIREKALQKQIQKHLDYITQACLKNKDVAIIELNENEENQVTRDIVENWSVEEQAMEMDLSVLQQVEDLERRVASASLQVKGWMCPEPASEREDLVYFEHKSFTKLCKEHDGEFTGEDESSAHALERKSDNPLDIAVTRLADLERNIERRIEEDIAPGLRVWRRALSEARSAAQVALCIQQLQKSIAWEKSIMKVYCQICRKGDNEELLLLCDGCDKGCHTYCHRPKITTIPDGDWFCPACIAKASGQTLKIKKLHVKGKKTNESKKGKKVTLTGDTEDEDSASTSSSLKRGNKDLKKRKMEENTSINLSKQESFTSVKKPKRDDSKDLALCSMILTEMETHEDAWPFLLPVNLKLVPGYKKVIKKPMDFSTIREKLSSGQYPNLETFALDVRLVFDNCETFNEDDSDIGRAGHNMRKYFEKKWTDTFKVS

Structure (SMILES)	Potency
CCn1cc2nc(SCc3cccc(F)c3)n(CCc3ccccc3)c(=O)c2n1	inactive
Cc1cccc(NC(=O)Cn2nc(-c3ccc(Cl)cc3)c3ccccc3c2=O)c1	inactive
Cc1ccc(-n2c3nc(=O)[nH]c(=O)c-3cc3c(Cl)cccc32)cc1	inactive
CCCC(=O)Nc1ccc(NC(=O)c2sc3ccccc3c2Cl)cc1	inactive
O=C(CC(NCc1cccnc1)C(=O)O)Nc1ccc(O)cc1 (stereo not drawn)	inactive
CC(=O)c1cc(C#N)c(N2CCCCC2)nc1C	56.2 µM (active)
CCCNc1ncnc2c1c(-c1ccccc1)cn2-c1ccc(OCC)cc1	inactive
O=[N+]([O-])c1cc(C(F)(F)F)ccc1NN=C1CCCC1	10 µM (active)
O=C(CN1CCCCCC1)Nc1ccc(Br)cc1[N+](=O)[O-]	15.8 µM (active)
Cc1ccc(-n2c(=O)c3cccnc3n2CC(=O)Nc2ccccc2C(F)(F)F)cc1C	inactive
CC1CCC2CCCCC2N1C(=O)c1cc([N+](=O)[O-])cc([N+](=O)[O-])c1 (stereo not drawn)	50.1 µM (active)
Cc1ccc(C(=O)CSc2nc(-c3ccccc3)nc3c2CCCC3)c(C)c1	inactive
Cc1cn(C)c(CC(=O)NCc2ccccc2)c1C(=O)O	inactive
CCc1ccc(S(=O)(=O)n2ccnc2)cc1	inactive
Cc1ccc(C(=O)Nc2c(C(=O)NC(C)(C)C)oc3ccccc23)cc1	inactive
COc1ccccc1N(CC(=O)N/N=C(\C)c1ccccc1O)S(=O)(=O)c1ccc(C)cc1	50.1 µM (active)
CC(NC(=O)c1cc2c(=O)n3ccccc3nc2n(C(C)C)c1=N)c1ccccc1 (stereo not drawn)	inactive
Cc1c(Cl)cccc1NC(=O)C(=O)NCCc1csc2nc(-c3ccccc3F)nn12	inactive
CCCCNc1ccc(-c2nc(-c3ccncc3)no2)cc1[N+](=O)[O-]	inactive
COC(=O)CCNc1ccc2c(c1)OCCO2	inactive
CCOC(=O)C1=C(C)NC(SC)=NC1c1ccccc1 (stereo not drawn)	inactive
COc1ccc(-n2cc(-c3ccccc3)c3c(=S)nc[nH]c32)cc1	79.4 µM (active)
O=C(Nc1ccccc1)c1nnsc1S(=O)(=O)c1ccc(Cl)cc1	44.7 µM (active)
O=C(Cc1ccc(S(=O)(=O)N2CCOCC2)s1)NCCC(c1ccccc1)c1ccccc1	inactive
Cc1cc(F)ccc1S(=O)(=O)N1CCCOC1CNC(=O)C(=O)NCCC1=CCCCC1 (stereo not drawn)	inactive

Structure (SMILES)	Potency
Cc1cccc(Cc2c(C)nc3nc(SCc4ccccc4Cl)nn3c2C)c1	inactive
O=C(CCc1ccccc1)NCc1ccc2c(c1)CCN2C(=O)c1ccccc1	inactive
Cc1ccc(OCCCC(=O)Nc2ccc(N3CCOCC3)cc2)cc1	inactive
Cc1cccc(NC(=O)CSc2nc3c([nH]c4ccccc43)c(=O)n2-c2cc(C)cc(C)c2)c1	inactive
CC1CCCC(C)N1C(=O)CN1CCN(c2nc(-c3ccc(F)cc3)cs2)CC1 (stereo not drawn)	70.8 µM (active)
CCOc1ccc(NC(=O)CCC(=O)N2CC(C)Oc3ccc(C)cc32)cc1 (stereo not drawn)	inactive
COc1ccc(CCNCc2c(-c3ccccc3)n(C)c3ccccc23)cc1	50.1 µM (active)
CC(C)c1c(O)nc(SCCOc2ccc(Cl)cc2)[nH]c1=O	inactive
COc1cc(/C=C2/SC(=S)N(Cc3ccccc3)C2=O)cc(OC)c1O	12.6 µM (active)
CCN1CCN(c2ncc3c(n2)CC(c2ccccc2O)CC3=O)CC1 (stereo not drawn)	inactive
Cc1ccc(C(=O)Nc2cc3c(cc2N2CCCC2)n(C)c(=O)c(=O)n3C)cc1	inactive
CS(=O)(=O)C1=NN2C(=N)/C(=C\c3ccc(OCCOc4ccccc4)cc3)C(=O)N=C2S1	50.1 µM (active)
Cc1ccc(NC(=O)CSc2nnc3[nH]c(=O)cc(C)n23)cc1Cl	inactive
COc1ccc(C(=O)Nc2ccc3nc(N4CCCCC4)cc(C)c3c2)cc1OC	inactive
Cc1ccc(-c2cc(C(=O)Nc3nn[nH]n3)c3ccccc3n2)c(C)c1	inactive
CCOc1ccccc1CNC(=O)C1CCCN(S(=O)(=O)c2ccc3c(ccn3C)c2)C1 (stereo not drawn)	inactive
CCc1cc2c(cc3c(=O)n(CC(=O)NCc4cccc(Cl)c4)nc(CC)n32)s1	inactive
c1ccc(-c2cc(-c3nnc4sc(-c5ccccn5)nn34)[nH]n2)cc1	inactive
CCOC(=O)c1oc2ccc(S(=O)(=O)n3nc(-c4ccccc4OC)cc3N)cc2c1C	inactive
CCOC(=O)/C(C#N)=C/c1ccc(N2CCN(Cc3ccccc3)CC2)cc1	inactive
O=C(NC1CCCCC1)C1CCCN(S(=O)(=O)c2ccc(Br)s2)C1 (stereo not drawn)	inactive
Cc1cccc(N2CCN(C(c3ccccc3)c3nnnn3CC3CCCO3)CC2)c1C (stereo not drawn)	inactive
Cc1ccc(C)c(CN2C(=O)c3ccccc3S(=O)c3ccc(C(=O)N4CCOCC4)cc32)c1 (stereo not drawn)	inactive
COc1ccc(Cn2c(=S)[nH]c3cc(C(=O)NCCCN4CCOCC4)ccc3c2=O)cc1	inactive
Cc1cccc(NC(=O)C2CCCN2S(=O)(=O)c2cccc3nsnc23)c1C (stereo not drawn)	inactive

Structure (SMILES)	Potency
COc1ccc2[nH]cc(CCN3C(=O)c4ccc(C(=O)O)cc4C3=O)c2c1	inactive
O=C(CSc1ncc(-c2ccccc2)[nH]1)Nc1ccc(F)cc1F	inactive
CCOc1ccc(-c2nonc2NC(=O)c2oc3ccc(CC)cc3c2C)cc1	inactive
Cc1c(C)c(C)c2[nH]c(=S)[nH]c2c1C	inactive
CCOc1ccccc1NC(=O)Cn1c2ncccc2c(=O)n1-c1ccc(C)c(C)c1	inactive
CCCN(CCC)S(=O)(=O)c1ccc(C(=O)Nc2sc3c(c2C(=O)OC)CCN(CC)C3)cc1	inactive
COc1ccccc1NC(=O)CSc1oc(-c2ccco2)nc1S(=O)(=O)c1ccc(Br)cc1	inactive
O=C(CSc1nnc(-c2ccccc2F)o1)Nc1cccc(C(F)(F)F)c1	inactive
Cc1ccc(S(=O)(=O)c2c(Nc3cccc(Cl)c3)sc(C(=O)c3ccc4c(c3)OCO4)c2N)cc1	inactive
O=C(/C=C/c1ccco1)NC(=S)Nc1ccccc1Br	inactive
COc1ccc(-c2cn3c(n2)sc2cc(C(=O)Nc4ccccc4F)ccc23)cc1	inactive
COc1cc(NC(=O)Cn2nc(-c3ccc(C)c(C)c3)ccc2=O)cc(OC)c1	inactive
COc1cc(N2CCCC2)c(OC)cc1/C=C(/C#N)c1cccc(Br)c1	10 µM (active)
O=C(N/N=C/c1c[nH]c2ccccc12)c1ccccc1O	inactive
CCc1ccc(CNC(=O)C2CCN(c3nn4cc(-c5ccc(F)cc5)nc4s3)CC2)cc1	inactive
CCOC(=O)c1ccc(NC(=O)c2c(NCc3cccs3)sc3c2CCCC3)cc1	28.2 µM (active)
CN1CCN(c2oc(-c3ccc(COc4ccc(Cl)cc4)o3)nc2C#N)CC1	25.1 µM (active)
CCOc1c(Br)cc(/C=C2\C(=O)N(CCC#N)N=C2C)cc1OC	inactive
CCc1ccc(NC(=O)CSc2nc3c([nH]c4ccccc43)c(=O)n2-c2cccc(OC)c2)cc1	inactive
CCC(=O)Nc1c(C(=O)N2CCN(c3ccc(F)cc3)CC2)oc2ccccc12	inactive
NC(=O)CSc1nnc(NC(=O)c2ccc3ccccc3c2)s1	inactive
CC(=O)c1ccc(NS(=O)(=O)c2ccc(-c3cc(C)no3)s2)cc1	inactive
Nc1cc(N)nc(SCc2ccc(Cl)cc2)n1	inactive
Cc1c(-c2cccc(NC(=O)C(C)(C)C)c2)nc2ncccn12	inactive
COC(=O)C(NC(C)=O)(Nc1nc2c(s1)CCCC2)C(F)(F)F (stereo not drawn)	56.2 µM (active)

Structure (SMILES)	Potency
O=C(OCN1C(=O)c2ccccc2C1=O)/C(=C\c1ccco1)NC(=O)c1ccccc1	inactive
COc1ccc(C(c2nnnn2Cc2cccs2)N2CCN(c3ccccc3)CC2)cc1OC (stereo not drawn)	inactive
Cc1ccc(-c2nn(-c3ccccc3)cc2/C=C/C(=O)Nc2cccc(S(N)(=O)=O)c2)cc1	inactive
CCCC(=O)OCC(=O)Nc1cc(Cl)ccc1[N+](=O)[O-]	39.8 µM (active)
Cc1cc(NC(=O)CSc2nnc(-c3ccc(Cl)s3)o2)no1	39.8 µM (active)
CCOc1ccccc1NC(=O)CN1CCN(S(=O)(=O)c2ccc(Br)cc2)CC1	inactive
CCOC(=O)c1c(NC(=O)c2cc(-c3ccc(Cl)cc3)on2)sc2c1CCCC2	inactive
CCc1nnc(NC(=O)c2nc3nccc(C)n3n2)s1	70.8 µM (active)
Cc1cccnc1NC(=O)c1cccc(S(=O)(=O)N2CCN(c3ccc(F)cc3)CC2)c1	inactive
CN(C(=O)CSc1nc2ccccc2n1Cc1ccccc1C#N)c1ccccc1	inactive
COc1cccc(CNC(=O)CSc2c3c(nc4cc(Cl)ccc24)CCCC3)c1	inactive
O=C(COc1ccccc1[N+](=O)[O-])NC1CC1	inactive
COc1ccccc1N1CCN(C(CNC(=O)C(=O)NCc2ccc(C)cc2)c2cccnc2)CC1 (stereo not drawn)	inactive
O=C(NCc1cccnc1)C(=O)Nc1nc(-c2ccccc2)cs1	inactive
COc1cccc(CNC(=O)c2ccc3c(Cl)c4c(nc3c2)CCCC4)c1	inactive
CC(Nc1ccc(-c2nc(-c3ccco3)no2)cc1[N+](=O)[O-])c1ccccc1 (stereo not drawn)	79.4 µM (active)
Cc1cc2nc(C)n(CCCNC(=O)Nc3ccccc3)c2cc1C	inactive
COc1ccc(C(=O)N2CCC(c3nc4ccccc4o3)CC2)cc1	inactive
CSc1ccccc1-c1nnc(NC(=O)c2ccc3c(c2)OCCO3)o1	inactive
Cc1ccc(OCCCCN2CCCCC2)c(Br)c1	50.1 µM (active)
O=C(CSc1nc(=O)[nH]c2c1CCCC2)Nc1cc(C(F)(F)F)ccc1Cl	inactive
O=C(COc1ccccc1)NCc1ccc2c(c1)CCN2C(=O)c1ccc(F)cc1	inactive
O=C(Nc1ncccc1O)c1ccc(C(=O)c2ccccc2)cc1	inactive
